Molecules are shown by their SMILES. The campaign covered roughly 3,600 compounds. About 900 (25%) were called active. No rule for the calls is given here. Only a sample is shown. Measured potencies and affinities stand elsewhere.

The target in this assay is Protein Tat (Human immunodeficiency virus type 1 group M subtype B (isolate HXB2)) (UniProt P04608). Briefly: inhibitors of Tat binding to TAR RNA, dose response, counter-screen for Vif-APOBEC3G degradation inhibitor project, biochemical, fluorescence polarization, FAM-labeled TAR RNA (AID 1117361). To be noted: outcome: dose series up to 100 µM unless noted; series mostly up to 100 µM.
Regarding `COc1ccc(OC)c(NC(=O)CC2C(=O)NCCN2C(=O)Nc2cccc(Cl)c2)c1` (stereo not drawn), the compound was classed as inactive.
With `O=C(O)C1CCN(S(=O)(=O)/C=C/c2ccccc2)CC1`, the call was inactive.
Consider `Cc1ccnc(N2CCC(C(=O)NNC(=O)c3ccccc3C)CC2)n1`, for which the call was inactive.
The entry for `CCn1c(CNC(=O)Cc2ccc(OC)cc2)nnc1SCC(=O)Nc1ccc(C(=O)O)cc1` is “inactive”; for `Cc1nn(C(=O)c2cccnc2)c(C)c1C` it is “inactive”.
The entry for `COC(=O)Cc1c(C)nc2nc(-c3cccnc3)[nH]n2c1=O` is “inactive”; for `O=C(NCc1ccco1)C1CCCN(S(=O)(=O)c2cccc3nsnc23)C1` (stereo not drawn) it is “inactive”; for `c1ccc(SCc2nc3ccccc3[nH]2)cc1` it is “inactive”.
For the compound `COc1cc(/C=C(\C#N)c2nc3ccccc3[nH]2)c([N+](=O)[O-])cc1OCc1ccccc1`, the call was inactive.
Turning to `CC1(C)C2CCC1(CS(=O)(=O)Nc1cccc(S(N)(=O)=O)c1)C(=O)C2` (stereo not drawn), the compound was called inactive.
In the case of `COc1ccc(N2CCN(C(=O)c3c(-c4ccccc4)noc3C)CC2)cc1` it was “inactive”; in that of `COc1ccc(OC)c(NC(=O)NCc2ccc(F)cc2)c1`, “inactive”; in that of `COc1ccc(NC(=O)c2c(OC)cccc2OC)c(OC)c1`, “inactive”.
The entry for `Cn1nc(CC(=O)NCCN2C(=O)CSC2=O)c2ccccc2c1=O` is “inactive”; for `CCOc1ccc(-n2c(SCC(=O)Nc3cc(C)on3)nnc2-c2c[nH]c3ccccc23)cc1` it is “inactive”.
In the case of `COc1cccc(NC(=O)Nc2nnc(N3C(C)CCCC3C)s2)c1` (stereo not drawn) it was “inactive”.
For the compound `COC(=O)c1cc(=O)n(Cc2ccc3c(c2)OCO3)c(=Nc2ccc(F)c(Cl)c2)s1`, the result was inactive.
As to `COCCn1c(SCC(=O)Nc2ccccc2F)nc2c([nH]c3ccccc32)c1=O`, the result was inactive.
Turning to `O=C(O)CN1C(=O)CSc2ccccc21`, the result was inactive.
The entry for `COc1ccc(NC2=NC(C)(CO)CS2)cc1` (stereo not drawn) is “inactive”; for `COc1ccc(Nc2nc3ccccc3nc2-n2nc(C)cc2C)cc1` it is “inactive”.
In the case of `CCOC(=O)C(C(=O)OCC)C(CC(=O)C1CC1)c1ccccc1` (stereo not drawn) it was “inactive”; in that of `O=C(O)/C=C/C(=O)NNc1ncnc2ccccc12`, “inactive”.
In the case of `CCCCCCCCNc1ncnc2ccccc12` it was “inactive”; in that of `O=C(CSc1nnc(CNC(=O)c2ccccc2F)o1)c1ccccc1`, “inactive”; in that of `CCc1ccccc1NC(=O)c1cc2ncc(Br)cn2n1`, “inactive”.
As to `COc1ccc(Br)c(C(=O)NC(C)(C)CO)c1`, the outcome was inactive.
`O=[N+]([O-])c1ccc2c([N+](=O)[O-])ccc3c2c1CC3`: the compound was classed as inactive.
Regarding `CCC(=O)Nc1cccc(-c2nc3ccccc3c(=O)o2)c1`, the compound was classed as inactive.
With `O=C(O)CSCc1c(F)cccc1Cl`, the result was inactive.
In the case of `CC(C(=O)NCC1CCCCC1)N(C)Cc1ccc(Br)cc1` (stereo not drawn) it was “inactive”.
Regarding `O=S(=O)(O)c1cccc2c(N=Nc3ccc(O)c4ncccc34)cccc12`, the result was inactive.
As to `O=C(c1ccccc1)c1ccc(OC(=O)N2CCOCC2)cc1`, the outcome was inactive.
As for `CC(C)CCNC(=O)c1ccc2c(SCC(=O)O)c3c(nc2c1)CCC3`, the call was inactive.
In the case of `O=C(Nc1cccc(S(=O)(=O)N2CCCCC2)c1)c1ccc2c(=O)n3c(nc2c1)CCCCC3` it was “inactive”.
As for `O=C(c1ccc(-n2cnnn2)cc1)N1CCOCC1`, the result was inactive.
In the case of `CCOC(=O)N1CCN(C(=O)c2ccc(NC(=O)c3ccc(C)cc3)cc2)CC1` it was “inactive”.
With `CCC(CC)C(=O)Nc1cccc(C(=O)N2CCOCC2)c1`, the compound was called inactive.
Consider `CCOC(=O)C1CCN(C(=O)c2ccc3snnc3c2)CC1`, for which the call was inactive.
The entry for `O=C(NNC(=O)c1ccccc1-n1cccc1)c1ccc(Cl)c(Cl)c1` is “inactive”; for `CC(C)(C)NC(=O)c1cnn2c1NC(c1ccc(F)cc1)CC2C(F)(F)F` (stereo not drawn) it is “inactive”; for `CN(C)C=NC(=O)/C(C#N)=C1\CCc2ccccc2N1` it is “inactive”.
In the case of `Nn1c(SCC(=O)NCCc2ccc(F)cc2)nnc1C1CCCCC1`, the compound was classed as inactive.
In the case of `COc1ccccc1CNC(=O)CCS(=O)(=O)c1ccc2c(c1)CCCN2C(C)=O` it was “inactive”; in that of `CCOC(=O)Nc1ccc2c(CN3C(=O)NC4(CCCC4)C3=O)cc(=O)oc2c1`, “inactive”.
In the case of `Cc1ccc(N(CN2C(=O)C3CC=CCC3C2=O)C(=O)c2ccco2)cc1Cl` (stereo not drawn) it was “inactive”.
Consider `CCc1[nH]nc2c1C1(CCN(C(=O)OCc3ccccc3)CC1)C(C#N)=C(N)O2`, for which the compound was classed as inactive.
In the case of `Cc1[nH]c2ccccc2c1Cc1nnc(SCc2ccccc2)o1` it was “inactive”.
Take `Cn1cc(CN2CCN(CCO)CC2)c(-c2ccc(Oc3ccccc3)cc2)n1`: the call was inactive.
In the case of `CCc1c(O)nc(N2CCN(Cc3ccccc3)CC2)[nH]c1=O` it was “inactive”.
For `O=c1ccccn1Cc1c(F)cccc1Cl`, the compound was called inactive.
In the case of `CCOC(=O)c1cnc(-c2ccccc2)nc1Oc1ccc(C)cc1` it was “inactive”; in that of `CCOC(=O)Cn1c(=O)n(CC(=O)OCC)c2ccccc21`, “inactive”.
The entry for `CCOc1ccc(-n2c(C)nc(O)c2N=Nc2ccccc2)cc1` is “inactive”.
The entry for `CCOc1ccccc1NC(=O)Cn1c(-c2ccc(Cl)cc2)noc1=O` is “inactive”.
With `CCOc1ccccc1CNC(=O)Cn1c(=O)oc2ccccc21`, the compound was classed as inactive.
The entry for `CCOc1ccc(C(=O)N2CCCN(C(=O)c3ccc(OCC)cc3)CC2)cc1` is “inactive”; for `Cc1sc(NC(=O)CN2CCOCC2)nc1-c1ccc2c(c1)CCN2S(=O)(=O)c1ccccc1` it is “inactive”.
The entry for `COc1ccccc1NC(=O)COC(=O)c1c(NC(C)=O)sc(C)c1C` is “inactive”; for `CCOc1ccc(-n2c(SC)nc3c(c2=O)SCC3)cc1` it is “inactive”; for `CC(C)Oc1ccc(CNCC2(O)CCOC(C)(C)C2)cc1` (stereo not drawn) it is “inactive”.
In the case of `Cc1sc(NC(=O)CSc2nnnn2C(C)C)c(C#N)c1C` it was “inactive”.
For `CNc1sc(C(=O)c2cccs2)c(N)c1-c1nc2ccccc2s1`, the result was inactive.
With `COCCNC(=O)CN1C(=O)CSc2ncccc21`, the compound was classed as inactive.
The entry for `CC(=O)OC1OCCOC1NC(=S)Nc1ccc(C)cc1` (stereo not drawn) is “inactive”; for `COc1ccc(OCc2nnc3n2N=C(c2ccc(OC)cc2)CS3)cc1` it is “inactive”; for `CCn1c(SCC(=O)c2ccc(F)cc2)nnc1-c1ccoc1C` it is “inactive”.
As for `COC(=O)CSc1nnc(-c2ccccc2OC)n1-c1ccc(C)cc1`, the compound was called inactive.
In the case of `CCCCOc1ccccc1C1NC(=O)NC(C)=C1C(=O)OCc1ccco1` (stereo not drawn) it was “inactive”.
The entry for `COc1ccc(C(=O)O)cc1S(=O)(=O)N1CCCc2ccccc21` is “inactive”.
The entry for `CCOc1cc(C)c(Cl)cc1S(=O)(=O)NCc1ccco1` is “inactive”; for `Oc1cc2c(cc1O)[C@@H](c1ccccc1)CNCC2` it is “inactive”.
Turning to `CC1CCc2cc(F)ccc2N1C(=O)CSc1nnc(-c2cccs2)n1C` (stereo not drawn), the compound was classed as inactive.
In the case of `CCOc1cc(S(=O)(=O)NCc2ccccn2)c(C)cc1C` it was “inactive”; in that of `O=C(Cn1nnc(-c2ccccc2-n2cnnn2)n1)c1ccccc1`, “inactive”.
As to `O=C(CN1C(=O)/C(=C\c2cccs2)SC1=S)Nc1cccc(C(=O)O)c1`, the compound was called inactive.
`C=CCOc1ccc(/C=C2\SC(=S)N(CCC(=O)O)C2=O)cc1`: the compound was called inactive.
In the case of `CC(=O)O/N=C/c1c(N2CCOCC2)n(C)c2ccccc12` it was “inactive”; in that of `CCS(=O)(=O)Nc1ccc(C(=O)CC2(O)C(=O)Nc3ccccc32)cc1` (stereo not drawn), “inactive”.
The entry for `COc1ccc(S(=O)(=O)Cc2ccc(C(=O)NC(C)C)o2)cc1` is “inactive”; for `CCOC(=O)C1CCCN(C(=O)c2ccc(CS(=O)(=O)c3ccc(Br)cc3)o2)C1` (stereo not drawn) it is “inactive”.
In the case of `CCOC(=O)CSc1nnc(CNC(=O)c2cccs2)n1CCc1ccccc1` it was “inactive”; in that of `COc1ccccc1N(CC(O)CN1C(=O)NC(C)(C)C1=O)S(=O)(=O)c1ccc(C)cc1` (stereo not drawn), “inactive”; in that of `Cc1ccc(SCC2=NNC(=O)C2)cc1`, “inactive”.
Regarding `Cc1nn(Cc2ccccc2)c(C)c1/C=N/NC(=O)c1ccccc1O`, the call was inactive.
The entry for `CN(C)/C=N/NC(=O)c1ccccc1Cl` is “inactive”; for `Cc1nc2ccc(S(=O)(=O)N(C)CC(=O)N3CCc4ccccc43)cc2s1` it is “inactive”; for `COC(=O)[C@@]1(Cc2ccc(OC)cc2)[C@H]2c3cc(C(=O)N(C)C)n(C[C@H](O)CO)c3C[C@H]2CN1C(=O)c1ccccc1` it is “inactive”.
`COc1ccc(-c2nc(CS(=O)CC(=O)NCc3ccco3)c(C)o2)cc1` (stereo not drawn): the result was inactive.
In the case of `CCOC(=O)c1sc2ncnc(N3CCN(C(=O)OCC)CC3)c2c1C` it was “inactive”; in that of `CCCCC(O)(CCCC)C(=O)N/N=C(\C)c1ccc(Cl)cc1`, “inactive”; in that of `Cc1ccc2nc(SCC(=O)N(CC(C)C)c3c(N)n(CC(C)C)c(=O)[nH]c3=O)[nH]c2c1`, “inactive”.
Regarding `COc1ccc(NC(=O)C2CCCN(S(=O)(=O)c3cccnc3)C2)cc1` (stereo not drawn), the result was inactive.
Consider `O=c1[nH]c2ccccc2c(O)c1-[n+]1ccccc1`, for which the result was inactive.
`COC(=O)C(NC(=O)C(NC(=O)c1ccccc1)C(C)C)C(C)C` (stereo not drawn): the outcome was inactive.
Consider `CCC(C)[C@H](NC(=O)Nc1ccccc1F)C(=O)OC` (stereo partly drawn), for which the outcome was inactive.
In the case of `CCOC(=O)c1ccccc1NC(=O)CSc1nccn1C` it was “inactive”.
In the case of `O=[N+]([O-])c1ccc(N2CCN(c3ccc(Cl)nn3)CC2)c(Cl)c1` it was “inactive”; in that of `CCc1ccc(C(=O)Nc2cccnc2Oc2ccc(Cl)cc2)cc1`, “inactive”; in that of `CC1=CC(C)(C)Nc2ccc(OC(=O)c3cccnc3)cc21`, “inactive”.
For the compound `Cc1cc(C)cc(OCC(=O)NNC(=O)CN2C(=O)c3ccccc3C2=O)c1`, the compound was classed as inactive.
The entry for `Cc1ccc(C(=O)NNS(=O)(=O)c2ccccc2[N+](=O)[O-])cc1` is “inactive”; for `O=C(Nc1ccccc1[N+](=O)[O-])C1C(c2ccccc2)=C1c1ccccc1` it is “inactive”; for `O=C(NN=C1CCCCCC1)c1cccnc1` it is “inactive”.
The entry for `O=C(COc1cccc2cccnc12)N1CCc2ccccc2C1` is “inactive”; for `Cc1cc(C)n(CC(=O)NNC(=O)c2ccc(NC(=O)CC#N)cc2)n1` it is “inactive”; for `CN(CCOCCOc1ccc2ccccc2c1)Cc1ccccc1` it is “inactive”.
In the case of `Cc1c(C(=O)Nc2ccncc2)oc2c1C(=O)CC(C)(C)C2` it was “inactive”; in that of `CC(C(=O)Nc1ccc(F)c(F)c1F)N1CCCCCC1` (stereo not drawn), “inactive”.
On to `CCOC(=O)/C(C#N)=C/c1c(OCC)n(CC)c2ccccc12`, for which the outcome was inactive.
In the case of `COC1=CC(=O)c2c(ccc3ncnc(N)c23)C1=O` it was “inactive”; in that of `CCOC(=O)c1cc(-c2ccccc2)n(CC(=O)O)c1C`, “inactive”.
Turning to `CC(C)n1c(CCC(=O)O)ccc1-c1ccccc1`, the result was inactive.

Values taken from PubChem BioAssay AID1117361 (Southern Research Institute, 2015).
